From PubChem
DRD3 antagonist = blocks the human D3 dopamine receptor; max response, negative = inhibition, %; actives 2.5% (n = 360,000); D3R cells, DiscoveRx beta-arrestin luminescence, antagonist mode; active compounds read low; in the data active means max response below about -50%; inconclusive means no clear call, values can overlap the other calls; further: on the % scale 0 is the no-effect control and ±100 the full control effect
Target sequence (P35462 whole entry, looked up): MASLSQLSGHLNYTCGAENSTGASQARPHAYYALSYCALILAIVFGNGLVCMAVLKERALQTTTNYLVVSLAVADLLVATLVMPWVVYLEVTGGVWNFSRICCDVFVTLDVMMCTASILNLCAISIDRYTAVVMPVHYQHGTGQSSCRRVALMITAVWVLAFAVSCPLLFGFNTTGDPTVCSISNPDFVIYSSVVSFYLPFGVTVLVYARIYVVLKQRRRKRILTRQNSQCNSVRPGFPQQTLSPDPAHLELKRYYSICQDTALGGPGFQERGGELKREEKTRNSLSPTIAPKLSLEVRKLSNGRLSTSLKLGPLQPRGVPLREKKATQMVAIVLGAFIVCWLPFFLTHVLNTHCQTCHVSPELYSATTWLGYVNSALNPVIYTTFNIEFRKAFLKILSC
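Cells plated overnight at 1500 cells/well, then exposed to library compounds with dopamine controls for 90 minutes at 37 degrees C. DiscoveRx reagent added for 30–60 minutes at room temperature; luminescence read, quantitative HTS format.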
HepG2 viability = counter-screen for TGF-b inhibitors: cytotoxicity in HepG2 cells; AID 588856; Potency, µM (titrated, usually from 46.1 µM), for inactives: at the highest dose activity change, negative = cytotoxicity, hits mostly cytotoxic; actives 0.76% (n = 410,000); HepG2 CAGA-GFP viability, ATP luminescence, 18 h; further: potency means the concentration at half of the fitted maximal effect
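CellTiter-Glo luminescence gave cytotoxicity after 18 hours at 37 degrees C. The cells were HepG2 CAGA-GFP in 1% FBS DMEM, stimulated with 500 pg/mL TGF-beta after compound addition. %Activity was normalised to no-cell wells (complete cell-killing) and DMSO (no toxicity), and curves were fitted and classified.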
D3 ag = agonists of human D3 dopamine receptor; D3R DiscoveRx beta-arrestin cells, luminescence, 90 min; max activation, %; actives 0.58% (n = 410,000); P35462; in the data active means max activation above about 30%; further: 0% is about no effect
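Cells at 1500/well, incubated overnight, then treated with pinned compounds (dopamine as control) for 90 min at 37 degrees C. DiscoveRx reagent added for 30 - 60 minutes at room temperature; luminescence read.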
TGFb inhibitor = TGF-b pathway inhibition. Potency, µM (top dose mostly 46.1 µM), inactives show at the highest dose activity, negative = inhibition, most hits filed as inhibitors. AID 588855. HepG2 CAGA-GFP TGF-b/SMAD3 reporter, GFP fluorescence, 18 h; TGF-beta stimulated, 500 pg/mL final. actives 1.2% (n = 410,000); further: potency means the concentration at half of the fitted maximal effect; on the % scale 0 is the no-effect control and ±100 the full control effect; nearly all actives have a fitted effect of over 65% in size
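HEPG2 CAGA-GFP cells (1000/well, DMEM with 1% FBS) were pre-incubated 2 h at 37 degrees C, given compound by pin tool, then stimulated with TGF-beta at 500 pg/mL final for 18 h before per-cell GFP fluorescence imaging.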
ATXN viability = reduces viability in counter-screen for ATXN expression inhibitors; S2 cells (HEK-293 line with an ATXN2-luciferase reporter) viability, CellTiter-Fluor protease fluorescence, 24 h; Potency, µM (doses to about 56.7 µM), usual class: cytotoxic; actives 0.49% (n = 400,000); further: potency means the concentration at half of the fitted maximal effect; nearly all actives have a fitted effect of over 40% in size
ATXN2 expr inh = inhibitors of ATXN2 expression; AID 1745845; actives 0.72% (n = 360,000); HEK-293 ATXN2-luciferase reporter, luminescence, 24 h; Potency, µM (top dose mostly 57 µM), for inactives: top-dose activity change, negative = inhibition, hits mostly inhibitors; further: potency means the concentration at half of the fitted maximal effect; on the % scale 0 is the no-effect control and ±100 the full control effect; nearly all actives have a fitted effect of over 55% in size
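ATXN2-luciferase reporter cells (luciferase flanked by upstream and downstream ATXN2 gene portions) were treated 24 h at 37 °C with compounds at up to 57 uM. SteadyGlo luminescence gave expression; GF-AFC fluorescence gave viability.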
* marks the source's active call; other numbers are inactive results; ! = not active in a repeat. Rows were chosen to be rich in hits. Some 4.7% of all compounds tested hit in one or more screens of this group. Unless noted, the call rests on the fitted dose curve; in most records, active means well fitted curve in the direction sought with a large enough effect; inconclusive means small, poorly fitted or top-dose-only effect, or another doubt; inactive means no such curve, though single readings can be large; an effect the other way counts as inactive or inconclusive.

Screening CCC(CO)Oc1cc(NCc2ccc(C(C)(C)C)cc2)c2ncn(C(C)C)c2c1 (stereo unspecified) returned DRD3 antagonist 23, HepG2 viability -88%, D3 ag 29, TGFb inhibitor inconclusive, ATXN viability 32µM* and ATXN2 expr inh inconclusive.
`CC(C)(C)NC[C@H](O)COc1nsnc1N1CCOCC1` gave DRD3 antagonist -54*!, HepG2 viability 0%, D3 ag -42, TGFb inhibitor -5%, ATXN viability inactive and ATXN2 expr inh -1%.
Screening Cn1cc(SCC(=O)Nc2nc3ccccc3s2)c2ccccc21 returned DRD3 antagonist 0, HepG2 viability -40%, D3 ag -5, TGFb inhibitor -24%, ATXN viability inactive and ATXN2 expr inh 25µM*.
Screening CCC(=O)C1=C(c2ccccc2)N(C(=O)CC)n2c(nnc2-c2ccccc2)S1 returned HepG2 viability -2%, D3 ag -4 and TGFb inhibitor -2%.
COc1ccc(C(=O)C=CNNC(=O)c2ccc(Cl)cc2)cc1 was read as DRD3 antagonist -54*, HepG2 viability -31%, D3 ag -12, TGFb inhibitor 13µM*, ATXN viability inconclusive and ATXN2 expr inh inconclusive.
Screening Cc1ccccc1C(=O)NNC1=NCCC1 returned DRD3 antagonist -12, HepG2 viability 3%, D3 ag 0, TGFb inhibitor 17%, ATXN viability inactive and ATXN2 expr inh -2%.
Cc1cc(C2N=C(N)Nc3nc4ccccc4n32)c(C)n1-c1ccccc1Cl (stereo unspecified) was read as DRD3 antagonist 11, HepG2 viability -41%, D3 ag -11, TGFb inhibitor 11µM*, ATXN viability inactive and ATXN2 expr inh -10%.
Screening Cc1ccc(C2=Nc3ccc(Cl)cc3OC2)cc1 returned ATXN2 expr inh 38%.
For CC(C)CN(CCCNC(=O)CN1N=C(c2ccccc2)CCC1=O)CC(C)C the results were HepG2 viability -6%, D3 ag -12 and TGFb inhibitor -22%.
For COc1cc(OC)cc(-c2cc3nc(C)c(CCC(=O)O)c(C)n3n2)c1 the results were DRD3 antagonist 3, HepG2 viability 0%, D3 ag 7, TGFb inhibitor 0%, ATXN viability inactive and ATXN2 expr inh 0.71µM*.
`Cc1nn(Cc2ccccc2)c(C)c1NC(=O)c1cc(-c2ccco2)on1` gave DRD3 antagonist 13, HepG2 viability -20%, D3 ag 12, TGFb inhibitor -25%, ATXN viability inactive and ATXN2 expr inh -1%.
O=C(Cn1c(=O)n(Cc2ccc(F)cc2)c(=O)c2sc3ccccc3c21)Nc1ccc(F)cc1F was read as HepG2 viability -2%, D3 ag 3 and TGFb inhibitor inconclusive.
`C=CCOC(=O)C1=C(C)NC(C)=C(C(=O)OCC=C)C1/C=C/c1ccccc1` gave DRD3 antagonist 21, HepG2 viability 13µM*, D3 ag -1, TGFb inhibitor inconclusive, ATXN viability inactive and ATXN2 expr inh -19%.
Screening Cc1[nH]c2ccccc2c1/C=C/c1ccnc2ccccc12 returned HepG2 viability -110% and TGFb inhibitor 13µM*.
Screening Cc1nc(N2CCC(C)CC2)c2c(C)c(C(=O)Nc3ccccc3C(F)(F)F)sc2n1 returned DRD3 antagonist 77, HepG2 viability 6%, D3 ag 31*, TGFb inhibitor -12%, ATXN viability inactive and ATXN2 expr inh -3%.
